Hit rate of the full screen: of about 48,000 compounds, about 13,000 (27%) showed an effect of 50% or more. The list shows a part of the results.
System: Wolbachia pipientis
Experiment: Anti-Wolbachia Cell-Based Screen
Assay type: functional
Design: scale not given: in the data most compounds retested in dose-response had high values
Conditions: 5 µM

Row | SMILES | Percent Effect
1 | CC(C)c1noc(C(C)S(=O)(=O)Cc2nc(C3CC3)no2)n1 (stereo unspecified) | 8.57%
2 | O=C(CCc1ccsc1)N1CCCC(n2cncn2)C1 (stereo unspecified) | 119.5%
3 | O=C(Nc1ccc(Cl)cn1)C1CCCN(CCc2ccncc2)C1 (stereo unspecified) | -1.04%
4 | Cc1noc(CNc2ccccc2CC(=O)N(C)C)n1 | -7.553%
5 | O=C(CCNC(=O)c1ccoc1)Nc1cccc(F)c1 | 8.68%
6 | CS(=O)(=O)CCN1CCC(=Cc2ccccc2)CC1 | 3.303%
7 | O=C(O)c1c[nH]c2cc(NS(=O)(=O)c3cccc(Cl)c3F)ccc12 | -1.912%
8 | Cl.O=C(NCc1ccc(F)cc1)N1CCN(CC(O)C2CC2)CC1 (stereo unspecified) | 111%
9 | CC(=O)N1CCCC1c1nccnc1NCc1cccnc1 (stereo unspecified) | 106.4%
10 | O=C(Nc1ccc(CC(=O)N2CCCC2)cc1)NC1CC1 | 116.7%
11 | CC(C)[C@H]1COC(=O)N1Cc1nnc(-c2ccccc2)o1 | -6.799%
12 | CN(C)C(=O)c1cc(-c2ccc(S(C)(=O)=O)cc2)c2cnn(C)c2n1 | 108.3%
13 | COc1ccc(CN2Cc3cn(C)nc3C(COCC3CC3)C2)cc1 (stereo unspecified) | 10.23%
14 | CC(NC(=O)NCC1(c2ccc(F)cc2)CCCC1)c1nncn1C (stereo unspecified) | 121.9%
15 | CCc1nc(C2CCCN2CCc2cccs2)no1 (stereo unspecified) | -1.558%
16 | CN1CC2(CCCN(Cc3ccccc3OCC(=O)O)C2)OC1=O (stereo unspecified) | 0.6132%
17 | Cc1cc2ncn(C[C@]3(O)CCCN4CCCC[C@@H]43)c2cc1C | 111.8%
18 | COC(C)c1cccc(NCc2cccs2)c1 (stereo unspecified) | 2.749%
19 | CCS(=O)(=O)NCCNCc1ccc(Cl)c2cccnc12 | 1.555%
20 | O=C(O)C(F)(F)F.O=C(c1cnoc1)N1CCC[C@]2(C[C@@H](OCc3ccccn3)CO2)C1 | 20.74%
21 | Cc1cc(C(=O)N2CCC(c3nccn3Cc3ccccn3)CC2)no1 | -9.373%
22 | O=C(c1ccc(-n2ccnc2)nn1)N1CCCCC1Cn1cccn1 (stereo unspecified) | -18.3%
23 | CC1=N[C@@]2(CC[C@@H]3CN(CC(C)C)C[C@@H]32)C(=O)N1CC(C)C.O=C(O)C(F)(F)F | 10.27%
24 | Cc1cccc2c1nc1n2[C@@H](CNC(=O)c2ccncc2)COC1 | -9.503%
25 | O=C(NCCNc1cnccn1)NCC1CCS(=O)(=O)C1 (stereo unspecified) | -2.4%
26 | O=C(O)[C@@H]1CN(Cc2c[nH]c(CC3CCCC3)n2)C[C@H]1c1ccncc1 | -4.479%
